Source: the antibiotic and cytotoxicity screens of Wong et al. (2023)
Among all 39,000 compounds or so, about 500 (1.3%) were called active. The full list was thinned out, with actives kept by preference.

Test system: S. aureus RN4220
Assay: growth inhibition call (relative growth <= 0.2)
Details: 50 µM

**Q.** `CNC(=O)c1cccc(NC(=S)NC)c1` was tested. Which growth inhibition call did it give?
**A.** inactive

**Q.** With `Cc1onc(-c2ccccc2)c1C#N` as the molecule, how does the growth inhibition call read?
**A.** inactive

**Q.** With `CCCCCC=CCCC(=O)NC1C(Oc2c3cc4cc2Oc2ccc(cc2Cl)C(OC2OC(CO)C(O)C(O)C2NC(C)=O)C2NC(=O)C(NC(=O)C4NC(=O)C4NC(=O)C(Cc5ccc(c(Cl)c5)O3)NC(=O)C(N)c3ccc(O)c(c3)Oc3cc(O)cc4c3)c3ccc(O)c(c3)-c3c(OC4OC(CO)C(O)C(O)C4O)cc(O)cc3C(C(=O)O)NC2=O)OC(CO)C(O)C1O` (stereo unspecified) [TEICOPLANIN [A(2-1) shown]] as the molecule, how does the growth inhibition call read?
**A.** active

**Q.** How did the growth inhibition call turn out when `O=S1(=O)OC(c2ccc(O)cc2)(c2ccc(O)cc2)c2ccccc21` was run?
**A.** inactive

**Q.** With `CN1CC2(COC2)OCCS1(=O)=O` as the molecule, how does the growth inhibition call read?
**A.** inactive

**Q.** `CC(C)(C)[S@@+]([O-])N1Cc2cc(C(=O)O)nc(-c3ccc(Br)cc3)c2[C@H]1CCO[Si](C)(C)C(C)(C)C` was tested. Which growth inhibition call did it give?
**A.** active

**Q.** `CCn1c(Cl)nc2c1c(=O)n(C)c(=O)n2C` was tested. Which growth inhibition call did it give?
**A.** inactive

**Q.** How did the growth inhibition call turn out when `C=CCNC(=O)[C@@H]1[C@H]2C(=O)O[C@H](c3ccccc3)[C@H](c3ccccc3)N2[C@H](c2ccc(O)cc2)[C@@]12C(=O)Nc1ccc(C#CC3=CCCCC3)cc12` was run?
**A.** inactive

**Q.** How did the growth inhibition call turn out when `CN(C)CCOc1ccc(C(=C(CCCl)c2ccccc2)c2ccccc2)cc1.O=C(O)CC(O)(CC(=O)O)C(=O)O` was run?
**A.** active

**Q.** `C[C@@H]1CN([C@H](C)CO)C(=O)c2cccc(NC(=O)C3CC3)c2O[C@H]1CN(C)S(=O)(=O)c1ccc(F)cc1` was tested. Which growth inhibition call did it give?
**A.** inactive

**Q.** Which growth inhibition call does the source give for `O=C(Nc1cc(C(F)(F)F)cc(C(F)(F)F)c1)Nc1c(Br)cc(Br)cc1-c1nn[nH]n1` here?
**A.** active

**Q.** For `C[C@@H]1CN([C@H](C)CO)C(=O)CCCn2nncc2CO[C@H]1CN(C)C(=O)Nc1ccc(C(C)(C)C)cc1`, which growth inhibition call is on record?
**A.** inactive

**Q.** How did the growth inhibition call turn out when `C[C@@H]1O[C@@H](O[C@@H]2[C@@H](O)[C@H](OCCc3ccc(O)c(O)c3)O[C@H](CO)[C@H]2OC(=O)/C=C/c2ccc(O)c(O)c2)[C@H](O)[C@H](O)[C@H]1O` was run?
**A.** inactive

**Q.** For `C[C@H]1CN([C@@H](C)CO)C(=O)Cc2cc(NS(=O)(=O)c3cn(C)cn3)ccc2O[C@@H]1CN(C)S(C)(=O)=O`, which growth inhibition call is on record?
**A.** inactive

**Q.** With `CCCNC(=O)C[C@H]1CC[C@H]2[C@@H](COc3ccc(NC(=O)c4ccc5c(c4)OCO5)cc3C(=O)N2C)O1` as the molecule, how does the growth inhibition call read?
**A.** inactive

**Q.** For `C/C=C/C1=C(C(=O)O)N2C(=O)[C@@H](NC(=O)[C@H](N)c3ccc(O)cc3)[C@H]2SC1`, which growth inhibition call is on record?
**A.** active

**Q.** `C1CCC(C(C[C@H]2CCCCN2)C2CCCCC2)CC1` was tested. Which growth inhibition call did it give?
**A.** active

**Q.** For `C[C@H]1CN([C@@H](C)CO)C(=O)Cc2cc(NS(=O)(=O)c3cccs3)ccc2O[C@@H]1CN(C)C(=O)Nc1cccc2ccccc12`, which growth inhibition call is on record?
**A.** inactive

**Q.** How did the growth inhibition call turn out when `O=C(N[C@@H](c1ccccc1)c1ccc2ccccc2n1)C1CCN(Cc2ccc(Oc3ccccc3)cc2)CC1` was run?
**A.** inactive

**Q.** With `C[C@@H]1CN([C@@H](C)CO)C(=O)CCCn2nncc2CO[C@@H]1CN(C)S(=O)(=O)c1ccccc1C#N` as the molecule, how does the growth inhibition call read?
**A.** inactive

**Q.** Which growth inhibition call does the source give for `CN[C@@H]1[C@@H](O[C@H]2O[C@H](CO)[C@@H](N)[C@H](O)[C@H]2O)O[C@H]2C[C@@H](N)[C@H](O[C@H]3[C@H](O)[C@@H](O)[C@H](N)C[C@@H]3N)O[C@@H]2[C@@H]1O` here?
**A.** inactive

**Q.** With `O=C(C[C@@H]1CC[C@@H]2[C@H](COC[C@H](O)CN2C(=O)Nc2cc(Cl)cc(Cl)c2)O1)N1CCOCC1` as the molecule, how does the growth inhibition call read?
**A.** active

**Q.** For `Cc1noc(C)c1NC(=O)Nc1ccc2c(c1)C(=O)N([C@H](C)CO)C[C@@H](C)[C@H](CN(C)S(=O)(=O)c1ccccc1)OCCCC[C@H](C)O2`, which growth inhibition call is on record?
**A.** inactive

**Q.** With `C[C@H]1CN([C@@H](C)CO)C(=O)CCCn2cc(nn2)CO[C@@H]1CN(C)C(=O)Nc1ccc(C(F)(F)F)cc1` as the molecule, how does the growth inhibition call read?
**A.** inactive

**Q.** How did the growth inhibition call turn out when `O=c1cc(-c2ccccc2)oc2cc(O)ccc12` was run?
**A.** inactive

**Q.** For `CCC1OC(=O)C(C)C(OC2CC(C)(OC)C(O)C(C)O2)C(C)C(OC2OC(C)CC(N(C)C)C2O)C(C)(O)CC(C)C(=O)C(C)C(O)C1(C)O.CCCCCCCCCCCCCCCCCC(=O)O` (stereo unspecified), which growth inhibition call is on record?
**A.** inactive

**Q.** Which growth inhibition call does the source give for `O=C(C[C@H]1CC[C@@H]2[C@H](COC[C@@H](O)CN2C(=O)Nc2cccc(Cl)c2)O1)NCCCN1CCOCC1` here?
**A.** active

**Q.** `CCC(C)C1OC2(C=CC1C)CC1CC(CC=C(C)C(OC3CC(OC)C(OC4CC(OC)C(NC(C)=O)C(C)O4)C(C)O3)C(C)C=CC=C3COC4C(O)C(C)=CC(C(=O)O1)C34O)O2` (stereo unspecified) was tested. Which growth inhibition call did it give?
**A.** inactive

**Q.** `CC(=O)N1[C@H](CNC(=O)CN2CCOCC2)[C@H](c2ccccc2)[C@@H]1CO` was tested. Which growth inhibition call did it give?
**A.** inactive

**Q.** With `C[C@@H]1CN([C@@H](C)CO)S(=O)(=O)c2ccc(C#CCN(C)C)cc2O[C@@H]1CN(C)C(=O)C1CCCCC1` as the molecule, how does the growth inhibition call read?
**A.** inactive

**Q.** Which growth inhibition call does the source give for `C[C@@H]1CCCCO[C@H](CN(C)C(=O)Nc2ccccc2)[C@H](C)CN([C@H](C)CO)C(=O)c2cc(NS(=O)(=O)c3ccc(Cl)cc3)ccc2O1` here?
**A.** inactive

**Q.** For `O=C1CCOC1`, which growth inhibition call is on record?
**A.** inactive

**Q.** How did the growth inhibition call turn out when `Cc1c(N)nc([C@H](CC(N)=O)NC[C@H](N)C(N)=O)nc1C(=O)N[C@H](C(=O)N[C@H](C)[C@@H](O)[C@H](C)C(=O)N[C@H](C(=O)NCCc1nc(-c2nc(C(=O)NCCCNCCCCN)cs2)cs1)[C@@H](C)O)[C@@H](O[C@@H]1O[C@@H](CO)[C@@H](O)[C@H](O)[C@@H]1O[C@@H]1O[C@H](CO)[C@@H](O)[C@H](OC(N)=O)[C@@H]1O)c1c[nH]cn1` was run?
**A.** active

**Q.** With `O=C(C[C@H]1CC=CCCC(=O)OCCNC1=O)NCCO` as the molecule, how does the growth inhibition call read?
**A.** inactive

**Q.** How did the growth inhibition call turn out when `CCC[C@@H]1C[C@@H](C(=O)N[C@@H]([C@H]2O[C@H](SC)[C@H](OP(=O)(O)O)[C@@H](O)[C@H]2O)[C@H](C)Cl)N(C)C1` was run?
**A.** inactive

**Q.** `CC[C@H](C)[C@H]1O[C@]2(C=C[C@@H]1C)C[C@@H]1C[C@@H](C/C=C(\C)[C@@H](O[C@H]3C[C@H](OC)[C@@H](O[C@H]4C[C@H](OC)[C@@H](NC(C)=O)[C@H](C)O4)[C@H](C)O3)[C@@H](C)/C=C/C=C3\CO[C@@H]4[C@H](O)C(C)=C[C@@H](C(=O)O1)[C@]34O)O2` was tested. Which growth inhibition call did it give?
**A.** inactive

**Q.** How did the growth inhibition call turn out when `COc1cccc(NC(=O)C[C@H]2CC[C@@H]3[C@@H](COc4ccc(NC(=O)C5CCOCC5)cc4C(=O)N3C)O2)c1` was run?
**A.** inactive

**Q.** Which growth inhibition call does the source give for `C[C@@H]1CN([C@H](C)CO)C(=O)c2cc(NC(=O)Nc3ccc(C(F)(F)F)cc3)ccc2O[C@@H](C)CCCCO[C@@H]1CN(C)S(=O)(=O)c1cn(C)cn1` here?
**A.** inactive

**Q.** Which growth inhibition call does the source give for `CO[C@@H]1[C@@H](O[C@@H]2O[C@H](C)[C@@H](O[C@H]3C[C@@](C)(O)[C@@H](O)[C@H](C)O3)[C@H](N(C)C)[C@H]2O)[C@@H](CC=O)C[C@@H](C)[C@@H](O[C@H]2CC[C@H](N(C)C)[C@@H](C)O2)/C=C/C=C/C[C@@H](C)OC(=O)C[C@H]1O` here?
**A.** active

**Q.** How did the growth inhibition call turn out when `O=C(O)CN1C(=O)c2cccc3cccc(c23)C1=O` was run?
**A.** inactive

**Q.** `N=C(N=C(N)N)NCCc1ccccc1` was tested. Which growth inhibition call did it give?
**A.** inactive

**Q.** Which growth inhibition call does the source give for `CCCCCCc1nc(-c2cc(C)c(OC)c(C)c2)cc2c1[Si](C(C)C)(C(C)C)O[C@H]2c1ccccc1` here?
**A.** inactive

**Q.** Which growth inhibition call does the source give for `Cc1noc(C)c1NC(=O)N(C)C[C@@H]1OCCCC[C@@H](C)Oc2ccc(NC(=O)c3ccccc3)cc2C(=O)N([C@H](C)CO)C[C@@H]1C` here?
**A.** inactive

**Q.** Which growth inhibition call does the source give for `COC(=O)c1c2oc(c1C(=O)OC)C(=O)N(C)Cc1cn(nn1)C[C@@H](C)NC(=O)N[C@H](CO)CC2` here?
**A.** inactive

**Q.** With `CCC1OC(=O)C(C)C(OC2CC(C)(OC)C(O)C(C)O2)C(C)C(OC2OC(C)CC(N(C)C)C2O)C(C)(O)CC(C)C2NC(COCCOC)OC(C2C)C1(C)O` (stereo unspecified) as the molecule, how does the growth inhibition call read?
**A.** active

**Q.** Which growth inhibition call does the source give for `Cc1noc(C)c1NC(=O)Nc1ccc2c(c1)C(=O)N([C@H](C)CO)C[C@@H](C)[C@H](CN(C)Cc1ccc3c(c1)OCO3)OCCCC[C@@H](C)O2` here?
**A.** inactive

**Q.** Which growth inhibition call does the source give for `C[C@@H]1CN([C@@H](C)CO)C(=O)c2cc(C#CC3(O)CCCC3)cnc2O[C@@H]1CN(C)S(=O)(=O)c1ccc(F)cc1` here?
**A.** inactive

**Q.** Which growth inhibition call does the source give for `COc1ccc2c3c([nH]c2c1)[C@H](CO)N(C[C@]13CN(Cc2cc(on2)-c2ccccc2)C1)C(=O)Nc1ccc(cc1)F` here?
**A.** inactive

**Q.** How did the growth inhibition call turn out when `C[C@@H]1CN([C@H](C)CO)C(=O)c2c(c3ccccc3n2C)-c2ccccc2CO[C@H]1CN(C)S(C)(=O)=O` was run?
**A.** inactive

**Q.** Which growth inhibition call does the source give for `C[C@@H]1CN([C@H](C)CO)C(=O)c2cccc(NC(=O)Nc3ccc(F)cc3)c2O[C@H]1CN(C)Cc1ccc(Oc2ccccc2)cc1` here?
**A.** inactive

**Q.** `O=C(O)CCC(=O)N1CC(=O)Nc2ccccc21` was tested. Which growth inhibition call did it give?
**A.** inactive

**Q.** For `O=C(O)CN(CC(=O)O)Cc1cc2c(-c3ccccc3C(=O)O)c3cc(CN(CC(=O)O)CC(=O)O)c(=O)cc-3oc2cc1O`, which growth inhibition call is on record?
**A.** inactive

**Q.** For `O=C(C[C@@H]1CC[C@H]2NC[C@H](O)COC[C@@H]2O1)NCCN1CCCCC1`, which growth inhibition call is on record?
**A.** inactive

**Q.** Which growth inhibition call does the source give for `O=C1OC2(c3ccc(O)cc3Oc3cc(O)ccc32)c2ccccc21` here?
**A.** inactive

**Q.** With `NC[C@@H]1O[C@H](O[C@H]2[C@@H](O)[C@H](O[C@@H]3[C@@H](O)[C@H](N)C[C@H](N)[C@H]3O[C@@H]3O[C@H](CO)[C@@H](O)C[C@H]3N)O[C@@H]2CO)[C@H](N)[C@@H](O)[C@@H]1O[C@H]1O[C@H](CO)[C@@H](O)[C@H](O)[C@@H]1O` as the molecule, how does the growth inhibition call read?
**A.** inactive

**Q.** How did the growth inhibition call turn out when `Cc1onc(C(=O)O)c1[N+](=O)[O-]` was run?
**A.** inactive
